Screening results deposited in PubChem by several laboratories.
m-calpain inh = blocks pig calpain II enzyme activity | 220,000 tested, 0.37% active | purified calpain II, fluorogenic peptide substrate, 30 min | inhibition, % at 16 µM;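 active means inhibition above about 50%, limit read from the data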
L major viab = Leishmania major promastigote growth inhibition; Leishmania major promastigotes, resazurin fluorescence viability; inhibition, % at 10 µM; 200,000 tested, 9% active; in the data active means inhibition above about 50%;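 further: promastigotes grown with compound for 44 hours at 28 °C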
Cl transport mod = modulates chloride dependent transport by human KCC2. B-score of Tl+ flux slope (higher = more flux/activation; lower = inhibition) at 10 µM. 190,000 tested, 2.2% active. KCC2 cells, thallium flux FluoZin-2 fluorescence. Q9H2X9;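 active means thallium flux slope and its plate-corrected score both differing from the plate sample mean at a set confidence after two filtering rounds, in either direction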;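 further: slope of fluorescence scaled to starting intensity during 10 to 20 s after thallium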
ROMK mod = modulators of human ROMK potassium channel; Tet-inducible ROMK, thallium flux fluorescence; actives lie on both sides; 130,000 tested, 2% active; P48048; B-score at 10 µM;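 active means signal ratio slope over the read window, or its plate-corrected B-score, at least 3 SD from the plate mean, either direction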;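 further: B-score of the F/F0 ratio slope over 7 to 12 s after thallium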
Target sequence (P48048 whole entry, looked up): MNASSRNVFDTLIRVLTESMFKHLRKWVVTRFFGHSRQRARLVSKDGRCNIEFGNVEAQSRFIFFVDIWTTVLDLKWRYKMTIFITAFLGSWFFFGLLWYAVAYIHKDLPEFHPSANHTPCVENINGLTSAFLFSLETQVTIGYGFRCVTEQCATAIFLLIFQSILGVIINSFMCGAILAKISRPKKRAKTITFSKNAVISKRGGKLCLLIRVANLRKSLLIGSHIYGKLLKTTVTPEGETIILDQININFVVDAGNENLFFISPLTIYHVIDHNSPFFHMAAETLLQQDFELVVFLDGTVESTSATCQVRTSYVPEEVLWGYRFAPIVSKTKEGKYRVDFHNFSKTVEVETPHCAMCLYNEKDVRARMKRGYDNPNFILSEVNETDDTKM
WT yeast gro inh = growth inhibition of WT yeast, mitochondrial fusion screen; AID 1362; 190,000 tested, 2.1% active; mitochondrial fusion phenotypic screen, WT strain; inhibition, % at 10 µM; in the data active means inhibition above about 58%; tested in S. cerevisiae
Each line names hits and unclear results; the compound was inactive in the other large screens. This is a sample that favours compounds with a hit; in the whole collection about 12% have one here.

O=C(Nc1ccc(Cl)cn1)C1COc2ccccc2O1 (stereo not drawn)	none (no result: ROMK mod)
CCCNC(=O)COc1ncnc2sccc12	none
COc1cccc(C2C(=O)N(C3CCCCC3)CC(=O)N2Cc2ccc(F)cc2)c1 (stereo not drawn)	L major viab 53
CCOC(=O)c1cnc(-n2nc(C)cc2C)nc1NC(C)c1ccccc1 (stereo not drawn)	L major viab 96
N#Cc1ccccc1CSc1ccc(-c2nc3ccccc3[nH]2)cn1	none (no result: Cl transport mod, ROMK mod)
CC(C)(C)c1ccc(C(=O)NC(=S)NNC(=O)c2cccs2)cc1	Cl transport mod 57, ROMK mod 9.1, WT yeast gro inh 77
O=C(NN1CCN(Cc2ccccc2)CC1)c1ccc(N2CCOCC2)c([N+](=O)[O-])c1	none
Cc1ccc(-c2csc(/C=C3\SC(C)C(=O)N3CC(=O)Nc3ccccc3F)n2)cc1 (stereo not drawn)	m-calpain inh 67 (no result: L major viab, ROMK mod, WT yeast gro inh)
CCN1CCN(C(=S)c2ccc(Br)cc2)CC1	L major viab 85 (no result: ROMK mod)
O=C(CCSCc1ccccc1Cl)N1CCN(c2cccc(Cl)c2)CC1	L major viab 69, WT yeast gro inh 61 (no result: ROMK mod)
CN(C)S(=O)(=O)c1ccc(NC(=O)CSc2nc3ccccc3n2-c2ccccc2)cc1	L major viab 100
Cc1cccc(/C=N\NC(=O)c2ccc(Cl)cc2)c1O	L major viab 72
Cc1cccc(NCc2ccc(O)c3ncccc23)c1	none
CCC(NS(=O)(=O)c1ccc(C)cc1)C(=O)Nc1ccc(NC(C)=O)cc1 (stereo not drawn)	none (no result: ROMK mod)
O=C(Nc1ccncc1)c1ccc2c(c1)S(=O)(=O)c1ccccc1C2=O	L major viab 100
CCN(CC)S(=O)(=O)c1ccc(/C=C/C(=O)Nc2ccc(F)c(F)c2F)cc1	L major viab 88.6 (no result: ROMK mod)
CC1CCCC(NC(=O)C2CCC(CNc3c(N4CCCCC4)c(=O)c3=O)CC2)C1C (stereo not drawn)	none (no result: L major viab, WT yeast gro inh)
O=C1[C@@H]2C(c3cccnc3)=NO[C@@H]2C(=O)N1c1ccc2ccccc2c1	none (no result: L major viab, WT yeast gro inh)
C=CCn1c(SCc2ccc(C#N)cc2)nnc1-c1cccc(OC)c1	L major viab 84 (no result: Cl transport mod)
O=C(NCCO)/C(=C\c1ccc([N+](=O)[O-])o1)NC(=O)c1ccccc1	none
O=C(COC(=O)/C=C/C(=O)N1CCN(c2ccccc2)CC1)NC(c1ccccc1)c1ccccc1	none
CCOC(=O)C1CCCN(C(=O)c2ccc(OCC)cc2)C1 (stereo not drawn)	none (no result: ROMK mod)
COC(=O)C1=C(C)NC(=O)/C1=C\N(C)C	none
COc1ccc(Cl)cc1CN1CCN(c2nc(C)cc(C)c2C#N)CC1	none (no result: Cl transport mod)
CC(C)(C)N1CSC(=S)N(Cc2ccccc2)C1	L major viab 91
Cc1ccc(NC(=O)C(OC(=O)c2cc(C)oc2C)c2ccccc2)cc1 (stereo not drawn)	L major viab 52 (no result: ROMK mod)
CCc1cc2c(cc3c(=O)n(CC(=O)NCCCN(CC)CC)nc(CC)n32)s1	L major viab 92
N#Cc1c2n(c3c(=O)n(CC(=O)c4ccc([N+](=O)[O-])cc4)cnc13)CCCCC2	none
CCCNC(=O)Cn1c(=O)/c(=C\c2ccc(-c3ccc([N+](=O)[O-])cc3)o2)s/c1=C\C(=O)C(C)(C)C	L major viab 73 (no result: ROMK mod)
CCc1ccc(N=CC23c4ccccc4C(c4ccccc42)C2C(=O)N(c4ccc(OC)cc4)C(=O)C23)cc1 (stereo not drawn)	L major viab 89.3 (no result: ROMK mod)
CCOc1ccc2nc(NC(=O)c3c([N+](=O)[O-])cnn3CC)sc2c1	L major viab 63
CCn1ccc(C(=O)Nc2cccc(Cl)c2)n1	none
Cc1cccc(C)c1NC(=O)CS(=O)CC(=O)NC1CCCc2ccccc21 (stereo not drawn)	none (no result: ROMK mod)
O=C(O)c1cccnc1SC1CC(=O)N(c2ccccc2)C1=O (stereo not drawn)	none (no result: L major viab, WT yeast gro inh)
CC(C)(C)c1ccc(C(CC(=O)O)NC(=O)Cc2ccc(F)cc2)cc1 (stereo not drawn)	none
N#Cc1c(NC(=O)c2cccc(S(=O)(=O)Nc3ccc(C(=O)O)cc3)c2)sc2c1CCCC2	m-calpain inh 52 (no result: L major viab, ROMK mod, WT yeast gro inh)
O=C(CSc1nc2c(cnn2-c2ccc(F)cc2)c(=O)[nH]1)N1N=C(c2cccs2)CC1c1ccc(F)cc1 (stereo not drawn)	L major viab 51
O=C(Cn1c(=O)c(=O)n(Cc2ccccc2)c2ccc(Cl)cc21)NCC1CCCO1 (stereo not drawn)	none
COc1ccc(NC(=O)c2cc(-c3ccccc3)oc2C)cc1	L major viab 56 (no result: ROMK mod)
Cc1ccc2nc(NC(=O)c3ccco3)sc2c1	none
Cc1sc2ncnc(N/N=C/c3ccccc3O)c2c1C	L major viab 100
CC(C)(C)C1CCc2onc(C(=O)NCc3ccc(F)cc3)c2C1 (stereo not drawn)	m-calpain inh 52 (no result: ROMK mod)
Cc1ccccc1OCCCSc1nc2ccccc2[nH]1	WT yeast gro inh 62
Cc1nnc2ccc(-c3cccc(NC(=O)c4ccc(Br)o4)c3)nn12	none
COc1ccc2c(C)cc(SCC(=O)Nc3ccc(Cl)cn3)nc2c1	L major viab 58.6 (no result: ROMK mod)
O=C(Nc1ccc(S(=O)(=O)N2CCOCC2)cc1)c1ccc(=O)[nH]c1	none (no result: L major viab, ROMK mod, WT yeast gro inh)
COCCn1c(C(=O)N2CCCC2)cc2c1C[C@H]1CN(C(=O)c3ccccc3)[C@@](Cc3ccc(F)cc3)(C(=O)OC)[C@@H]21	none
Cc1cc(C)c2nc(NC(=O)c3cc(C)on3)sc2c1	Cl transport mod 39
Cc1cccc(C(=O)NC(=S)NNC(=O)c2ccc(Cl)cc2)c1	Cl transport mod 42, ROMK mod 5.3
COc1ccccc1N1CCN(Cc2nc(-c3ccc(F)cc3)oc2C)CC1	none
C/C(=N\NC(=O)C(C)Oc1ccc([N+](=O)[O-])cc1)c1ccccn1 (stereo not drawn)	L major viab 100 (no result: ROMK mod)
Cc1cccc(OCc2n[nH]c(=S)n2C2CCCCC2)c1	m-calpain inh 61, WT yeast gro inh 67
O=C(c1cc(NC(=O)C23CC4CC(CC(C4)C2)C3)cc(NC(=O)C23CC4CC(CC(C4)C2)C3)c1)N1CCCCC1	L major viab 91
O=C(c1ccc(S(=O)(=O)c2ccccc2Cl)c([N+](=O)[O-])c1)N1CCCCCC1	L major viab 97.8
CC1=C(C(=O)OC(C)(C)C)C(c2cccs2)NC(=O)N1 (stereo not drawn)	L major viab 69
Cc1n[nH]c(C)c1CCNCc1ccc(OCC(O)CN2CCCCC2)cc1 (stereo not drawn)	none (no result: Cl transport mod)
Clc1cccc(Cl)c1CO/N=C/c1c(-c2ccccc2)nc2n1CCS2	none (no result: ROMK mod)
O=C(NCc1cccs1)C1CC(=O)N(c2ccc(F)cc2)C1 (stereo not drawn)	none
Cc1ccc(-c2nc3ncccc3o2)cc1NC(=O)c1ccco1	L major viab 99 (no result: m-calpain inh, ROMK mod, WT yeast gro inh)
COc1ccc2oc(=O)c(-c3ccccc3C(=O)N3CCOCC3)cc2c1	none
CC(CS(=O)(=O)c1ccccc1[N+](=O)[O-])N1CCOCC1 (stereo not drawn)	none
CC(C)c1onc(C(=O)NC(C)c2ccccc2)c1[N+](=O)[O-] (stereo not drawn)	none
C/C(CC(=O)NCc1ccco1)=N\NC(=O)CC#N	none
COc1ccccc1C1CC(=O)NC(C)=C1C(=O)OC(C)C (stereo not drawn)	none
CCOP(=O)(OCC)C(Nc1cccc([N+](=O)[O-])c1)c1ccc(OC)cc1 (stereo not drawn)	none (no result: L major viab, WT yeast gro inh)
C/C(CCc1ccc2c(c1)OCO2)=N\NC(=S)NC(C)C	WT yeast gro inh 59
